Results filed as inconclusive are left out. A call without a number means that no potency is given here. The source made the active and inactive calls. Calls come from the whole dose curve; as a rule, active = well fitted curve in the direction sought with a large enough effect; inconclusive = small, poorly fitted or top-dose-only effect, or another doubt; inactive = no such curve, though single readings can be large; an effect the other way counts as inactive or inconclusive.
Legend:
[1] = target: Cellular tumor antigen p53 (Homo sapiens) (UniProt P04637); test: Primary qHTS for small molecule compounds that upregulate eGFP-tagged delta133p53alpha (in N-terminal) cells. (AID 2060322); settings: NCI-H358 eGFP-delta133p53alpha fluorescence, 24 h; activation: hits give high values; note: nearly all actives have a fitted effect of over 75% in size; note: potency is the fitted concentration of half-maximal effect;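 for activation: cells pre-induced with doxycycline then dosed without doxycycline; series mostly up to about 56 µM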
Sequence of Cellular tumor antigen p53 (Homo sapiens) (P04637 whole entry, looked up): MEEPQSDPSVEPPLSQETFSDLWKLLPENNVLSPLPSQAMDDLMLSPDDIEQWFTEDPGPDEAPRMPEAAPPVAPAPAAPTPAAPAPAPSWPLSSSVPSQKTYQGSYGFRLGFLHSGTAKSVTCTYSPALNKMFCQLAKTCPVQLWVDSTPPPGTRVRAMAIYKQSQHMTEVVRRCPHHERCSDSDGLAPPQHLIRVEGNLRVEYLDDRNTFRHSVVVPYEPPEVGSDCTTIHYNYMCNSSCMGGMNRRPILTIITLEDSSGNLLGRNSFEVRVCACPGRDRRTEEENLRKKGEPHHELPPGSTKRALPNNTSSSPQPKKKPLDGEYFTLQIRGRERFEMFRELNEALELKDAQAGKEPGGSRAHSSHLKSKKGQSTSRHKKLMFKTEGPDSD
How it was run: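 NCI-H358 cells pre-induced 24 h with 10 ng/ml doxycycline for eGFP-delta133p53alpha, plated dox-free and exposed 24 h at 37C to titrated compounds. Fixed, Hoechst-stained; gated GFP peak intensity by laser scanning cytometry, normalized to DMSO (0%) and 57.5 uM 5-azacytidine (100%).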

[2] = target: Aldehyde dehydrogenase, mitochondrial (Homo sapiens) (UniProt P05091); test: qHTS for Inhibitors of the Aldehyde Dehydrogenase Family (ALDH2) Primary screen (AID 2061308); note: nearly all actives have a fitted effect of over 55% in size
[3] = target: Retinaldehyde dehydrogenase 3 (Homo sapiens) (UniProt P47895); test: qHTS for Inhibitors of the Aldehyde Dehydrogenase Family (ALDH1A3) Primary screen (AID 2061315)

SMILES	activation [1]	Potency [2]	Potency [3]	Potency [1]
CC1(C)C[C@H](O)C[C@@]2(C)OC(=O)C=C12	19.6% (inactive)	inactive	inactive	
CCC(C)C1NC(=O)C(Cc2ccccc2)NC(=O)C(CCCCCC(=O)C(O)CO)NC(=O)C2CCCCN2C1=O (stereo not drawn)	-9.92% (inactive)	inactive	inactive	
CN1C(=O)c2ccccc2-n2c(nc3ccccc3c2=O)[C@@]12O[C@H]2c1ccccc1	13% (inactive)	inactive	inactive	
CC1=C(C(=O)OC2OC(COC3OC(CO)C(O)C(O)C3O)C(O)C(O)C2O)C(C)(C)CCC1 (stereo not drawn)	-14.5% (inactive)	inactive	inactive	
CC1CCC2(C(=O)O)CCC3(C)C(=CCC4C5(C)CCC(OC(=O)/C=C/c6ccccc6)C(C)(C)C5CCC43C)C2C1C (stereo not drawn)	-8.4% (inactive)	inactive	inactive	
C=C(C)[C@@H]1CC[C@](C)(O)[C@@H](OC(=O)c2ccccc2)C1	-15.2% (inactive)	inactive	inactive	
O=C(Nc1ccc(Cl)cc1F)c1ccccc1O	8.59% (inactive)	inactive	inactive	
CC(C)(O)c1ccc2c(c1)C(=O)C[C@H]1[C@](C)(C(=O)O)CCC[C@]21C	-1.53% (inactive)	inactive	inactive	
O=C(/C=C/c1ccc(O)cc1)N[C@@H](Cc1ccc(O)cc1)C(=O)O	2.29% (inactive)	inactive	inactive	
COc1cc(-c2cc(-c3cccc(O)c3)cnc2N)cc(OC)c1OC		inactive	inactive	16.9 µM (active)
CC1(C)CC[C@]2(C(=O)O[C@@H]3O[C@H](CO)[C@@H](O)[C@H](O)[C@H]3O)CC[C@]3(C)C(=CCC4[C@@]5(C)CC[C@H](O[C@@H]6O[C@H](C(=O)O)[C@@H](O)[C@H](O[C@@H]7O[C@H](CO)[C@H](O)[C@H](O)[C@H]7O)[C@H]6O)C(C)(C)C5CC[C@]43C)C2C1 (stereo partly drawn)	-9.92% (inactive)	inactive	inactive	
